Inhibition data for 36 molecules are collected here from ChEMBL document CHEMBL3433997, “St. Jude Leishmania screening dataset” (2016).

Each structure is given as a SMILES string.

Common to all, as to type: functional
Test [1] addresses Solute carrier family 2, facilitated glucose transporter member 1 (Homo sapiens) (UniProt P11166). Description: ST_JUDE_LEISH: Cytotoxicity at 2uM final concentration against transgenic Leishmania Mexicana promastigotes LmGLUT1 that are glucose transport deficient and complemented with the human glucose transporter GLUT1. Activity is measured by DNA content using SYBR green in vitro.

Test [2] deals with Hexose transporter 1 (Plasmodium falciparum) (UniProt O97467). The test is described as follows: ST_JUDE_LEISH: Cytotoxicity at 2uM final concentration against transgenic Leishmania Mexicana promastigotes LmPfHT that are glucose transport deficient and complemented with the Plasmodium falciparum hexose transporter. Activity is measured by DNA content using SYBR green in vitro.

The target of test [3] is Glucose transporter (Leishmania mexicana) (UniProt O61059). Description: ST_JUDE_LEISH: Cytotoxicity at 2uM final concentration against transgenic Leishmania Mexicana promastigotes LmGT2 that are glucose transport deficient and complemented with the L. Mexicana glucose transporter 2. Activity is measured by DNA content using SYBR green in vitro.

Chain of Solute carrier family 2, facilitated glucose transporter member 1 (Homo sapiens) (P11166 whole entry): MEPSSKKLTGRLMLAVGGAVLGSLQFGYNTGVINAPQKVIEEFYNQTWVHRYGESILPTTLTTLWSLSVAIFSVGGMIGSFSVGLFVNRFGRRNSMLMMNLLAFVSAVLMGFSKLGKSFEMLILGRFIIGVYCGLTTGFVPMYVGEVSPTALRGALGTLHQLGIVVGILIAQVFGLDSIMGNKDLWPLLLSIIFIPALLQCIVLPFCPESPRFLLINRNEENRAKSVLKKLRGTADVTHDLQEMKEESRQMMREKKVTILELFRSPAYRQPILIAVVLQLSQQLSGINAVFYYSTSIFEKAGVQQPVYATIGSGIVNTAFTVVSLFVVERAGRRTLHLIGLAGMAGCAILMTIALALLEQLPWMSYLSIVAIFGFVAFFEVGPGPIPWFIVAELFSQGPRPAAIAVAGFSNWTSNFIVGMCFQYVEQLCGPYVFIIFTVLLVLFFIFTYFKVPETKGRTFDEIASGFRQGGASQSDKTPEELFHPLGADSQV

Regarding `O=C(NCC1COc2ccccc2O1)c1cnc2c(c1)nc(-c1c[nH]c(-c3ccccc3)n1)n2CCSCc1c(F)cccc1Cl` (stereo not drawn), the inhibition in test [1] worked out at 4.51%; in test [2] it was 3.79%; in test [3], 3.91%.

Turning to `CCNC[C@@H](O)[C@H](Cc1ccccc1)NC(=O)c1cc2c3c(c1)c(CC)cn3CCS(=O)(=O)N2C`, the inhibition was 0.67% in test [1], 0.11% in test [2] and -0.02% in test [3].

For the molecule `Cc1ccccc1C1CCN(C2CCC(NC(=O)/C=C/c3ccc(F)c(F)c3)CC2)CC1` (stereo not drawn), the values for the inhibition in test [1], in test [2] and in test [3] were -1.77%, -1.74% and -1.27%, respectively.

As to `Cc1nn(-c2ccccc2)nc1C(=O)N(Cc1ccc(-c2ccc(CNCCc3ccc(S(C)(=O)=O)cc3)cn2)cc1)C1CC1`, the inhibition in test [1] stood at 3.23%; in test [2] it was 3.85%; in test [3] it was 2.91%.

For the molecule `COc1ccc(-c2cccc(NC(=O)c3ccc(C#N)cc3)c2)cc1CN(C)CCN(C)C`, the inhibition was found to be 2.8% in test [1], 2.9% in test [2] and 0.41% in test [3].

As to `COc1cccc(CC(=O)N2CCC(n3c(C)nc4ccc(F)cc43)CC2)c1`, the inhibition in test [1] amounted to 2.08%; in test [2], 4.64%; in test [3], 2.33%.

For the molecule `Cc1cc(=O)c(-c2ccc(OCc3ccc(OC(F)(F)F)cc3)cc2)c(C)[nH]1`, the inhibition was determined as 7.02% in test [1], 4.41% in test [2] and 2.08% in test [3].

Turning to `O=c1cc(NCCCNCc2ccc(Cl)c(Cl)c2)[nH]c2cc(Cl)ccc12`, the inhibition came to 2.05% in test [1], 3.29% in test [2] and 2.73% in test [3].

For `COc1ccc(CN2CCC(CNCCc3ccccc3Cl)CC2)cc1`, the inhibition in test [1] is 19.2%; in test [2], 11.1%; in test [3] it was 12.5%.

`COc1ccc(CNCc2ccc(-c3cccc(-c4nc5cccc(C)c5[nH]4)c3)cc2)cc1`: the inhibition in test [1] was 2.87%; in test [2], 1.37%; in test [3], 0.41%.

For `Cc1cc(NCc2ccc(F)cc2)nc2cc(O)ccc12`, the inhibition in test [1] is 2.81%; in test [2], 3.64%; in test [3] it was 1.59%.

As for `COc1ccc(-c2cc(C(=O)N[C@@H](CC3CCCCC3)C(=O)NCCN3CCCCC3)ccc2O)cc1`, the inhibition was -0.43% in test [1], -0.56% in test [2] and -0.35% in test [3].

As for `COc1cc(Cc2cnc(N)nc2N)cc(OCCCCC#N)c1OC`, the inhibition amounted to 2.09% in test [1], 1.74% in test [2] and 5.77% in test [3].

In the case of `CCC/C=C/c1c(CNCCCNc2cc(=O)c3ccccc3[nH]2)sc(CC)c1Br`, the inhibition in test [1] is 0.5%; in test [2], 1.29%; in test [3], 0.32%.

With `O=C(Cc1cccs1)NC(CCCN1CCC(Oc2cccc(Cl)c2)CC1)c1ccc(Cl)c(Cl)c1` (stereo not drawn), the inhibition in test [1] was 1.97%; in test [2], -1.59%; in test [3], -1.89%.

In the case of `Cc1cnc(NCC2CCCCC2)nc1N[C@@H](CC(C)C)C(=O)Nc1ccccc1`, the inhibition in test [1] stood at 2.17%; in test [2], 1.5%; in test [3] it was 0.65%.

With `Cc1cc(C(=O)Nc2ccc(-c3ccccc3)cc2)no1`, the inhibition was found to be 2.6% in test [1], 0.53% in test [2] and 0.52% in test [3].

In the case of `O=C(Nc1ccncc1)Nc1ccc2c(c1)CCN(C1CCC1)CC2`, the inhibition in test [1] amounted to 3.98%; in test [2] it was 3.34%; in test [3] it was 11%.

On to `COC(=O)c1cc2cccc(NC[C@@H](C)NC[C@H](O)c3cccc(Cl)c3)c2[nH]1`, for which the inhibition is -0.1% in test [1], 1.58% in test [2] and 1.28% in test [3].

Consider `O=C(Nc1ccc(C(=O)OCC2CCCN3CCCCC23)cc1)c1ccc([N+](=O)[O-])cc1` (stereo not drawn), for which the figures for the inhibition in test [1], in test [2] and in test [3] were -1.57%, 0.57% and 0.99%, respectively.

On to `CS(=O)(=O)Nc1cccc(-c2cnc3[nH]cc(-c4cc(N)cc(C(=O)O)c4)c3c2)c1`, for which the figures for the inhibition in test [1], in test [2] and in test [3] were 0.76%, 1.94% and -0.41%, respectively.

Turning to `O=C(/C=C/c1ccc(Cl)c(Cl)c1)NCCCCN1CCCN(C(=O)Nc2ccc(F)c(Cl)c2)CC1`, the results for the inhibition in test [1], in test [2] and in test [3] were 3%, 1.91% and -0.33%, respectively.

`Cc1cccc2nc(-c3ccc(-c4ccc(CN5CC(C)OC(C)C5)cc4)cc3)[nH]c12` (stereo not drawn): the inhibition was 4.48% in test [1], 3.58% in test [2] and 0.01% in test [3].

Regarding `CC[C@H]1CN(CCCC(=O)c2ccccc2)CC[C@H]1CCCc1ccnc2ccc(OC(=O)c3ccccc3)cc12`, the inhibition in test [1] worked out at 4.64%; in test [2], 5.86%; in test [3] it was 2.72%.

For the molecule `CN(C)c1ccc(NC(=O)Nc2ccnc3ccccc23)cc1Br`, the inhibition in test [1] was 8.81%; in test [2], 8.16%; in test [3], 6.85%.

Take `CN(C)Cc1cc2c(O)c(Cc3ccccc3)ccc2o1`: the inhibition in test [1] is 2.65%; in test [2], 4.63%; in test [3] it was 3.94%.

Turning to `COc1cc(Nc2nccc(N3CCC(NC(=O)C4COc5ccccc5O4)C3)n2)cc(OC)c1OC` (stereo not drawn), the inhibition in test [1] turned out to be 2.77%; in test [2], 1.3%; in test [3], 2.12%.

Turning to `COc1cc(NCCCNC(=O)c2cc3c(Cl)cc(Cl)cc3[nH]2)nc2ccccc12`, the inhibition in test [1] was found to be 2.04%; in test [2] it was 6.51%; in test [3], 0.77%.

As to `N#Cc1cccc(NC(=O)Nc2ccc3c(c2)CCN(C2CCC2)CC3)c1`, the results for the inhibition in test [1], in test [2] and in test [3] were 5.45%, 4.43% and 4.94%, respectively.

On to `CCn1c(Sc2ccc([N+](=O)[O-])c(C#N)c2)nnc1-c1cccc(Cl)c1`, for which the inhibition in test [1] was 1.53%; in test [2], 0.29%; in test [3] it was -1.08%.

With `COc1cc2nc(N3CCC(CNC(=O)/C=C/c4ccccc4F)CC3)nc(N)c2cc1OC`, the figures for the inhibition in test [1], in test [2] and in test [3] were 8.22%, 7.84% and 4.27%, respectively.

Regarding `CC(=O)c1cccc(NC(=O)NC2CCN(c3ccnc(Nc4ccc(F)cc4)n3)C2)c1` (stereo not drawn), the inhibition in test [1] is -1.36%; in test [2], -0.93%; in test [3], -0.03%.

For the molecule `Cc1cccc2nc(-c3ccc(-c4ccc(C(=O)NCCN5CCCC5)cc4)cc3)[nH]c12`, the inhibition in test [1] was 0.86%; in test [2] it was -1.27%; in test [3], -0.61%.

With `COc1ccc2nc(N3CCN(C(=O)OC(C)(C)C)CC3)nc(NCCCc3ccccc3)c2c1`, the inhibition in test [1] came to 28.4%; in test [2] it was 23.1%; in test [3], 8.03%.

Turning to `O=C1NC(C(=O)Nc2ccccc2)C(c2ccccc2)S1` (stereo not drawn), the inhibition in test [1] was -0.88%; in test [2], -1.96%; in test [3] it was -0.52%.

With `Cc1cccc2nc(-c3cccc(-c4cccc(NC(=O)NCc5ccccc5)c4)c3)[nH]c12`, the inhibition is 3.73% in test [1], 5.29% in test [2] and -4.27% in test [3].

The inhibition is the drop in the measured response relative to a control, in per cent.
